From PubChem BioAssay AID602438 (Sanford-Burnham Center for Chemical Genomics, 2012)
The whole screen tested about 360,000 compounds, of which about 3,100 (0.86%) were called active. Many of the other results were omitted from the sample, so actives are more common in it than they were. Unmarked numbers belong to inactive results.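 How the source made its calls: active means inhibition or corrected inhibition above about 18%, plus a signal ratio from 0.5 to 1.5 (limit read from the data, passing the limit was not always enough); inactive means the rest.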

target: Neuropilin-1 (Homo sapiens) (UniProt O14786); assay: NRP-1/CendR peptide interaction modulators – biochemical, fluorescence polarization, uHTS, primary screen (AID 602438); details: FAM-RPARPAR peptide binding to NRP-1, fluorescence polarization; at 25 µM; hits give high values
Sequence (O14786 whole entry, looked up): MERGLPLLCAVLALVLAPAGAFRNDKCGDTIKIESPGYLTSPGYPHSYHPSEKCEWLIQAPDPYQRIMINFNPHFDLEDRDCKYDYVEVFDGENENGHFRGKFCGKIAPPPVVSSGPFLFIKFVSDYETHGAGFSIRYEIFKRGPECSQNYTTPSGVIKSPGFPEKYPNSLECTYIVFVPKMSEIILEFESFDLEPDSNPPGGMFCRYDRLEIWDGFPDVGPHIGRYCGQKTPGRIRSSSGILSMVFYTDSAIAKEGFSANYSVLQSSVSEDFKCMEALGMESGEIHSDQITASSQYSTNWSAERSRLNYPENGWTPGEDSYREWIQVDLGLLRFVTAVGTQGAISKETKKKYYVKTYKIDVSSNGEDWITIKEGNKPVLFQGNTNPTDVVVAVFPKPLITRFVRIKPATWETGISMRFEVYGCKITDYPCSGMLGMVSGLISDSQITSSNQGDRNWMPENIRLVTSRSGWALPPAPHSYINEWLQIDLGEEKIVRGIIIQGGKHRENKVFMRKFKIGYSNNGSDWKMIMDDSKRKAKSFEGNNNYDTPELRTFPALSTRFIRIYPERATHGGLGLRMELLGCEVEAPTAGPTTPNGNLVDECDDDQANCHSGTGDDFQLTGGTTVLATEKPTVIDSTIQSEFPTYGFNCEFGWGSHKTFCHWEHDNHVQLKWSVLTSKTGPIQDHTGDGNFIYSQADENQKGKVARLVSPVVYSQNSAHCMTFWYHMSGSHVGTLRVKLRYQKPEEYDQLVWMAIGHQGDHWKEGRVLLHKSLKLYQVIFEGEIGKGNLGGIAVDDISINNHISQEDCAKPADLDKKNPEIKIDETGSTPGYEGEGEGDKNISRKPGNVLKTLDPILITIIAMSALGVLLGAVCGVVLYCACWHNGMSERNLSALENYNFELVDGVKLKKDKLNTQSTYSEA

SMILES	inhibition
CCC(=O)NNc1cc(=O)c2c(=O)n(C)c(=O)n(C)c2[nH]1	1.9%
COc1ccc(OC)c(S(=O)(=O)Nc2ccccc2F)c1	-3.6%
CCCc1cc(=O)oc2c(C)c(OCC(=O)NCc3ccccn3)ccc12	-1%
CCc1ccnc(NC(=O)Nc2ccc(OCc3ccccc3)cc2)c1	2.7%
Cc1ccc2c(c1)N(CCCC(=O)NCc1cccnc1)C(=O)CO2	12.9%
COc1ccc(Cl)cc1NC(=O)CN(C)C(=O)CCCc1c[nH]c2ccccc12	7.5%
CCN(CC)S(=O)(=O)c1ccc(CNC(=O)CN2C(=O)NC3(CCc4ccccc43)C2=O)cc1 (stereo not given)	-10.1%
COc1ccc(C(=O)COC(=O)COc2ccc(C)c(C)c2)cc1	33.9% (active)
Cc1ccc(OCCNC(=O)CCNS(=O)(=O)c2ccc(Br)cc2)cc1	4.5%
COc1ccc(S(=O)(=O)NC(C)C(=O)NCc2ccncc2)cc1Cl (stereo not given)	22.5% (active)
O=C(COC(=O)c1ccccn1)NNC(=O)c1ccc([N+](=O)[O-])cc1	2.2%
COC(=O)c1onc(-c2c(OC)cc(OC)cc2OC)c1C(=O)OC	2.6%
O=C(OCc1ccc([N+](=O)[O-])cc1)c1ccccn1	28.2% (active)
O=C1C2C3C=CC(C3)C2C(=O)N1c1ccc(-c2nc3ccccc3c(=O)o2)cc1 (stereo not given)	0.6%
Cc1ccccc1-c1nnc(SCC(=O)NCc2ccc3c(c2)OCO3)n1C	38.3% (active)
CCOC(=O)c1c(C)nn(-c2ncccc2NC(=O)CCC(=O)O)c1C	21.7%
CCOC(=O)Cc1ncccc1C(=O)Nc1ccc(OC(F)(F)F)cc1	29.7% (active)
CCOC(=O)c1[nH]c2ccc(C)cc2c1N=C(C)N(C)C	28.1% (active)
Cc1n[nH]c(=O)c2c(NC(=O)COC(=O)c3ncc(Cl)c(Cl)c3Cl)oc(C)c12	4.1%
COC(=O)C1CCN(CC(N)=O)CC1	-10.1%
COc1ccc(-c2oc3ncnc(NCCCO)c3c2-c2ccc(OC)cc2)cc1	4.1%
O=C(CSc1nnc(-c2cccs2)n1Cc1ccco1)c1ccc2c(c1)OCO2	37.5% (active)
CC(OC(=O)c1cccc(S(=O)(=O)N2CCOCC2)c1)C(=O)NCC1CCCCC1 (stereo not given)	8.2%
CCOC(=O)c1ccn(S(=O)(=O)c2ccc(C)cc2)c1-c1ccccc1	-9.6%
COc1ccc(CNC(=O)C2CCN(C(=O)c3ccco3)CC2)cc1	-1%
Cc1cccc(N2CCN(C(=O)c3cnn4c(C(F)F)cc(-c5ccccc5)nc34)CC2)c1C	3.9%
Cc1cc(N2C(=O)c3ccc(C(=O)NCc4ccccc4)cc3C2=O)no1	-12.4%
CCOC(=O)CN1CC23C=CC(O2)C(C(=O)Nc2ccc(F)cc2)C3C1=O (stereo not given)	-3.4%

SMILES	inhibition
CC(=O)OCc1cc(=O)n(C)c(=O)n1C	14.5%
C=CCNC(=O)COc1coc(CN2CCN(Cc3ccccc3)CC2)cc1=O	2%
COC(C[C@@H](O)C[C@H](O)[C@H](C)OCc1ccccc1)OC	-8.8%
Cc1cc(C(=O)Nc2ccc(C)c(S(=O)(=O)N3CCOCC3)c2)c2ccccc2n1	-3.5%
CCC(=O)c1ccc(OC(=O)/C=C/c2cc(OC)c(OC)c(OC)c2)cc1	2.2%
CCOc1cc(/C=N/NC(=O)c2ccncc2)cc(Br)c1O	2.3%
COc1ccc(S(=O)(=O)c2c[nH]c(=S)[nH]c2=O)cc1Cl	-6%
CCOC(=O)c1cnn(Cc2ccccc2Cl)c1N	-3.4%
CCOCc1nnc(NC(=O)CSc2ccc(C)cc2)s1	-1%
CC(=O)C1=CCC(c2ccccc2)N(S(=O)(=O)c2ccc(C)cc2)C1 (stereo not given)	-3.9%
CCOc1c2ccc(C(=O)NC3CCCc4ccccc43)cc2nn1CC (stereo not given)	22.9% (active)
COC(=O)C(Cc1c[nH]c2ccccc12)NC(=O)CCNC(=O)c1ccco1 (stereo not given)	22.2% (active)
Cc1ccc(-n2c(SCC(=O)NCc3ccc4c(c3)OCO4)nnc2-c2cccnc2)c(C)c1	8.7%
Cc1ccc(S(=O)(=O)N2CCN(S(=O)(=O)N3CCOCC3)CC2)cc1	0%
CCCN(CCC)S(=O)(=O)c1ccc(C(=O)NNC(=O)c2cc(OC)c(OC)c(OC)c2)cc1	-2.3%
CCN(CC(=O)Nc1c(F)cccc1F)C(=O)c1ccc(-c2ccccc2)cc1	4.3%
COCCN1C(=O)N[C@@H](CCc2ccccc2)[C@H](C(C)=O)[C@H]1C	23.7% (active)
Cc1nc(S(=O)(=O)c2ccc(Br)cc2)nc2c1CCC2	0.1%
O=C(O)C(c1cccs1)C1(O)CCCCC1 (stereo not given)	27.7% (active)
NC(=O)COc1ccccc1C(=O)NC12CC3CC(CC(C3)C1)C2	-2.6%
CCN=C1S/C(=C\c2cc(Br)ccc2OCC(=O)OCC)C(=O)N1CC	-10.1%
CC1CC(C)(C)n2c(O)c(N=NC(N)=S)c3cccc1c32 (stereo not given)	6.2%
CCOC(=O)CSc1nccc(N(C)C)c1C#N	25.2% (active)
C/C(N)=C(\C#N)C(=O)NCCc1ccccn1	-1.8%
Cc1cccc(C)c1NC(=O)C(c1cccc(F)c1)N1CCN(C)CC1 (stereo not given)	1.1%
O=C(O)C1CCCN1C1=NS(=O)(=O)c2ccccc21 (stereo not given)	9.6%
CC(C)C(C(=O)NCc1ccco1)N(CC1CCCO1)C(=O)CNS(=O)(=O)c1ccc(F)cc1 (stereo not given)	15.8%
